Assay [1] concerns the target Peroxisome proliferator-activated receptor delta (Homo sapiens) (UniProt Q03181). Nature of the assay: qHTS assay to identify small molecule agonists of the peroxisome proliferator-activated receptor delta (PPARd) signaling pathway (AID 743212). Further: on the % scale 0 is the no-effect control and ±100 the full control effect. In a few lines:
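GeneBLAzer UAS-bla HEK293H cells carrying a PPARδ construct were exposed to compounds at 37 °C. Beta-lactamase activity was read by FRET fluorescence after 2 h at room temperature with LiveBLAzer B/G substrate.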
Background: In qHTS, concentration-response curves come from the screen itself.

The nature of assay [2]: qHTS assay to identify small molecule antagonists of the peroxisome proliferator-activated receptor delta (PPARd) signaling pathway - cell viability counter screen (AID 743213; active means well fitted curve in the direction sought with a large enough effect in the repeat runs; an effect the other way counts as inactive or inconclusive; further: nearly all actives have a fitted effect of over 50% in size; further: potency means the concentration at half of the fitted maximal effect). The procedure, abridged:
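Same-well viability: cells pre-incubated 5 h, dosed with compound plus 300 nM L165041, kept 17 h at 37 C, FRET substrate 2 h RT, then CellTiter-Glo 30 min RT and luminescence.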

For assay [3], the target named is Peroxisome proliferator-activated receptor delta (Homo sapiens) (UniProt Q03181). Nature of the assay: qHTS assay to identify small molecule antagonists of the peroxisome proliferator-activated receptor delta (PPARd) signaling pathway (AID 743215; active means well fitted inhibition curve with a large enough effect in the signal ratio in the repeat runs, not every such curve was filed as active; the % refers to the signal ratio;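 further: cells stimulated with agonist L165041 at 300 nM final during compound exposure; series mostly up to about 62 µM; on the % scale 0 is the no-effect control and ±100 the full control effect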). The procedure, abridged: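 HEK293H UAS-bla, PPARd; agonist L165041 300 nM final with cpd in DMSO; 37 C 17 h; FRET substrate, RT 2 h; fluorescence intensity.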
Peroxisome proliferator-activated receptor delta (Homo sapiens), sequence (Q03181 whole entry, looked up): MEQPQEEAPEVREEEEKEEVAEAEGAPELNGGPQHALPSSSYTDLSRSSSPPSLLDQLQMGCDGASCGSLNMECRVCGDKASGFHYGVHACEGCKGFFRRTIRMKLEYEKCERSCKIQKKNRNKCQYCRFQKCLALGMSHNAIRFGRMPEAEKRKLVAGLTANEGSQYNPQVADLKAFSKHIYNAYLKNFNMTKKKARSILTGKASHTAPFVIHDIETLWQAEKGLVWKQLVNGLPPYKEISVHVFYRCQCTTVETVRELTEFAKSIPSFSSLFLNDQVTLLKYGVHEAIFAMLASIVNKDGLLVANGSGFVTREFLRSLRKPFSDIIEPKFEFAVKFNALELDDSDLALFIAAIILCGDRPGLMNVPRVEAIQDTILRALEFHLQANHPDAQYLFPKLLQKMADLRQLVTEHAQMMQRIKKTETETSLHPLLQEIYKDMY

Assay [4] in a line: qHTS assay to identify small molecule antagonists of the farnesoid-X-receptor (FXR) signaling pathway - cell viability counter screen (AID 743221; active means well fitted cell-killing curve with a large enough effect in the repeat runs, not every such curve was filed as active; further: on the % scale 0 is the no-effect control and ±100 the full control effect; nearly all actives have a fitted effect of over 50% in size). The procedure, abridged:
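Cytotoxicity counter screen run in the FXR-bla reporter wells: HEK 293T cells exposed to compound with 50 uM (final) chenodeoxycholic acid for 16 h, 37 C, then viability measured by CellTiter-Glo luminescence after 30 min, room temperature.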

Assay [5] has as its target Vitamin D3 receptor (Homo sapiens) (UniProt P11473). Nature of the assay: qHTS assay to identify small molecule agonists of the vitamin D receptor (VDR) signaling pathway (AID 743222). Further: on the % scale 0 is the no-effect control and ±100 the full control effect. The procedure, abridged:
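In VDR-bla cells, compound-induced beta-lactamase expression is quantified by FRET substrate fluorescence. Treatment lasts 16 h at 37C; substrate develops 2 h at room temperature.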

For assay [6] the target is unchanged. Nature of the assay: qHTS assay to identify small molecule antagonists of the vitamin D receptor (VDR) signaling pathway (AID 743223; active means well fitted inhibition curve with a large enough effect in the signal ratio in the repeat runs, not every such curve was filed as active; the % refers to the signal ratio; further: on the % scale 0 is the no-effect control and ±100 the full control effect). In a few lines:
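Antagonist mode: compound added to VDR-bla cells alongside agonist 1alpha,25-dihydroxyvitamin D3 (3 nM final), incubation 16 h at 37C. Read-out is LiveBLAzer FRET fluorescence, 2 h at room temperature.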

Assay [7] in a line: qHTS assay to identify small molecule agonists of the vitamin D receptor (VDR) signaling pathway - cell viability counter screen (AID 743224; active means well fitted curve in the direction sought with a large enough effect in the repeat runs; an effect the other way counts as inactive or inconclusive; further: series mostly up to about 63 µM; on the % scale 0 is the no-effect control and ±100 the full control effect; nearly all actives have a fitted effect of over 50% in size). The procedure, abridged:
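Plated VDR-bla cells (4 h, 37C) received compound, incubated 16 h, then LiveBLAzer substrate 2 h RT; CellTiter-Glo added afterwards, luminescence read at 30 min.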

The nature of assay [8]: qHTS assay to identify small molecule antagonists of the vitamin D receptor (VDR) signaling pathway - cell viability counter screen (AID 743225; active means well fitted curve in the direction sought with a large enough effect in the repeat runs; an effect the other way counts as inactive or inconclusive; further: nearly all actives have a fitted effect of over 50% in size; further: potency means the concentration at half of the fitted maximal effect). In a few lines:
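Cytotoxicity counter screen read by CellTiter-Glo luminescence (30 min, room temperature) in the same wells as the VDR-bla antagonist readout. HEK 293T VDR-UAS-bla cells had 16 h at 37C with compound and 3 nM (final) 1-alpha,25-dihydroxyvitamin D3, then 2 h with FRET substrate.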

Assay [9] is described as follows: qHTS assay to identify small molecule agonists of the NFkB signaling pathway (AID 1159509; active means well fitted curve in the direction sought with a large enough effect in the signal ratio in the repeat runs, not every such curve was filed as active; the % refers to the signal ratio). In a few lines: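 NFkB-bla ME-180 cells carry a beta-lactamase reporter under an NF-kB response element. They were plated overnight, then exposed to compounds for 5 h at 37 C. Read-out is LiveBLAzer FRET after 1.5 hr at room temperature (405 nm excitation; 460/530 nm emission).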

A short description of assay [10]: qHTS assay to identify small molecule agonists of the NFkB signaling pathway - cell viability counter screen (AID 1159515). Further: series mostly up to about 61 µM; on the % scale 0 is the no-effect control and ±100 the full control effect; nearly all actives have a fitted effect of over 55% in size. The procedure, abridged: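 Using the same wells as the NFkB reporter read, ME-180 NFkB-bla cells given compounds for 5 hr were assessed for viability via CellTiter-Glo, with luminescence taken after a 30 min room-temperature incubation.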
Assay [11] can be described thus: qHTS assay to identify small molecule agonists of the endoplasmic reticulum stress response signaling pathway (AID 1159516; active means well fitted activation curve with a large enough effect in the signal ratio in the repeat runs, not every such curve was filed as active; the % refers to the signal ratio; further: on the % scale 0 is the no-effect control and ±100 the full control effect). In a few lines: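 An ESRE-bla HeLa cell assay: compounds were pin-transferred from DMSO onto overnight-plated cells and left 5 hr at 37 C. Substrate was then loaded for 2 hr at room temperature before reading fluorescence at 460 nm and 530 nm.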

Assay [12] is described as follows: qHTS assay to identify small molecule antagonists of the retinoid-related orphan receptor gamma (ROR-gamma) signaling pathway - cell viability counter screen (AID 1159520; active means well fitted curve in the direction sought with a large enough effect in the repeat runs; an effect the other way counts as inactive or inconclusive). In a few lines: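 Tet-on ROR gamma CHO cells were given compounds for 2 hr, then doxycycline hyclate at 1 uM final, and incubated 16 hr at 37 C. Viability was measured as ATP content by CellTiter-Glo luminescence.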

Assay [13] can be described thus: qHTS assay to identify small molecule agonists of the AP-1 signaling pathway - cell viability counter screen (AID 1159525). Further: nearly all actives have a fitted effect of over 55% in size. The procedure, abridged:
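AP-1-bla ME-180 cells in Opti-MEM with 0.5% dialyzed FBS, compound exposure 5 h at 37 C in 15-point titration. Viability read in the same wells as ATP content by CellTiter-Glo luminescence, normalised to tetra-n-octylammonium bromide and DMSO controls.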

A short description of assay [14]: qHTS assay to identify small molecule agonists of the AP-1 signaling pathway (AID 1159526). Further: on the % scale 0 is the no-effect control and ±100 the full control effect.
Assay [15] addresses Retinoic acid receptor RXR-alpha (Homo sapiens) (UniProt P19793). Nature of the assay: qHTS assay to identify small molecule agonists of the RXR signaling pathway (AID 1159527). Further: on the % scale 0 is the no-effect control and ±100 the full control effect; nearly all actives have a fitted effect of over 35% in size. The procedure, abridged:
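Agonist-mode beta-lactamase reporter assay: HEK 293T RXR-alpha-UAS-bla cells treated 16 hr at 37 C with compounds, 9-cis retinoic acid as positive control. LiveBLAzer FRET substrate, 405 nm excitation, 460/530 nm emission.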

In assay [16] the target is Nuclear receptor ROR-gamma (Homo sapiens) (UniProt P51449). Nature of the assay: qHTS assay to identify small molecule antagonists of the retinoid-related orphan receptor gamma (ROR-gamma) signaling pathway (AID 1159521; active means well fitted curve in the direction sought with a large enough effect in the repeat runs; an effect the other way counts as inactive or inconclusive). In a few lines:
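Antagonist read-out: drop in luminescence (ONE-Glo) from an RORE-LUC reporter in CHO cells with doxycycline-inducible ROR-gamma; 2 hr compound pretreatment, 1 uM doxycycline, 16 hr incubation at 37 C.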

A short description of assay [17]: qHTS assay to identify small molecule agonists of the farnesoid-X-receptor (FXR) signaling pathway - cell viability counter screen (AID 743218; active means well fitted curve in the direction sought with a large enough effect in the repeat runs; an effect the other way counts as inactive or inconclusive; further: on the % scale 0 is the no-effect control and ±100 the full control effect; nearly all actives have a fitted effect of over 45% in size). In a few lines: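 Parallel cytotoxicity test: compound-treated (16 h, 37 C) HEK 293T FXR-bla reporter cells were lysed with CellTiter-Glo and luminescence recorded.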
Assay [18] has as its target Bile acid receptor (Homo sapiens) (UniProt Q96RI1). Nature of the assay: qHTS assay to identify small molecule antagonists of the farnesoid-X-receptor (FXR) signaling pathway (AID 743217; active means well fitted inhibition curve with a large enough effect in the signal ratio in the repeat runs, not every such curve was filed as active; the % refers to the signal ratio; further: on the % scale 0 is the no-effect control and ±100 the full control effect). In a few lines: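 GeneBLAzer FXR-UAS-bla HEK 293T, CDCA-stimulated (50 uM final). Compound treatment 16 h, 37 °C. Detection: beta-lactamase cleavage of B/G FRET substrate, fluorescence.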

For assay [19] the target is unchanged. Nature of the assay: qHTS assay to identify small molecule agonists of the farnesoid-X-receptor (FXR) signaling pathway (AID 743220; active means well fitted activation curve with a large enough effect in the signal ratio in the repeat runs, not every such curve was filed as active; the % refers to the signal ratio; further: on the % scale 0 is the no-effect control and ±100 the full control effect). The procedure, abridged: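 Beta-lactamase reporter under UAS control in GeneBLAzer FXR HEK 293T cells (5000/well) measured with LiveBLAzer FRET substrate after 2 h at room temperature. Compound exposure lasted 16 h at 37C.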

Results filed as inconclusive are left out. A number with no mark means an inactive call. Calls of active or inactive are those of the source. Unless noted, the call rests on the fitted dose curve.

Vitamin D3 receptor (Homo sapiens), sequence (P11473 whole entry, looked up): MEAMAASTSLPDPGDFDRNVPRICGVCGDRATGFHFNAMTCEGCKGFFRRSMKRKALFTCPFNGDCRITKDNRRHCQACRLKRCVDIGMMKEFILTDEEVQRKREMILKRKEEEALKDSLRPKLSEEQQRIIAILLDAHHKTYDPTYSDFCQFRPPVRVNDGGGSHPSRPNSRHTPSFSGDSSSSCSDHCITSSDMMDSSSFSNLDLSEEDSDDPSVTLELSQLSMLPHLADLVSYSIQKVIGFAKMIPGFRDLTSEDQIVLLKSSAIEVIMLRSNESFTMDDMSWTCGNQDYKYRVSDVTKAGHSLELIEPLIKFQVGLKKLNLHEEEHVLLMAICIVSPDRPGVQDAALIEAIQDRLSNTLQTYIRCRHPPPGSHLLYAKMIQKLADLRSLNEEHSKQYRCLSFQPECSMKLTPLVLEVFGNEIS
Retinoic acid receptor RXR-alpha (Homo sapiens), sequence (P19793 whole entry, looked up): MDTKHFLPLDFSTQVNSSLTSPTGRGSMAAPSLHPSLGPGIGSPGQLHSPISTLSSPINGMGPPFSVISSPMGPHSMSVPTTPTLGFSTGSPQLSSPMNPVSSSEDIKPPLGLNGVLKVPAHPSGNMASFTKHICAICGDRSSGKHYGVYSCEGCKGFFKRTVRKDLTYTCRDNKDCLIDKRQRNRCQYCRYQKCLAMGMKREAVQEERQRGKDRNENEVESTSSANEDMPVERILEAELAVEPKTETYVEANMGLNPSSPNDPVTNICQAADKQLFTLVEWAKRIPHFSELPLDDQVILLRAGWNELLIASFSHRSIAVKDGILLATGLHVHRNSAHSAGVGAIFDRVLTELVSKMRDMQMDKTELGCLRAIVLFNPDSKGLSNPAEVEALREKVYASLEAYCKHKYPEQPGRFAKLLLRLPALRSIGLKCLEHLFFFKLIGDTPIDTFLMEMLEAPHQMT
Bile acid receptor (Homo sapiens), sequence (Q96RI1 whole entry, looked up): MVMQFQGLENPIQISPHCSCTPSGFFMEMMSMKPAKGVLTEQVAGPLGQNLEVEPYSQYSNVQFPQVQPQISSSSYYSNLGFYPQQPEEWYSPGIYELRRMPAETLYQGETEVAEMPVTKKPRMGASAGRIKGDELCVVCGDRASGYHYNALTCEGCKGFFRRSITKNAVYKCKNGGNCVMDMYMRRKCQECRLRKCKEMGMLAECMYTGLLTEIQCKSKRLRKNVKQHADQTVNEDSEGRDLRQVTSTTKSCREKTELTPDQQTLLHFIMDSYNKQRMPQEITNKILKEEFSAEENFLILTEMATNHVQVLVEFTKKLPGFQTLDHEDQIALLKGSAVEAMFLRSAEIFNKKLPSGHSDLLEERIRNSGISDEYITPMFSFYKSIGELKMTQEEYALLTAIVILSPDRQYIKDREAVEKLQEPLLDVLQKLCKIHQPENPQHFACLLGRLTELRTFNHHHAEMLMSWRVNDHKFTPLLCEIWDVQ

As for `CCCOC(=O)c1ccc(N)cc1`, the Potency entry in assay [1], in assay [2], in assay [3], in assay [4], in [7] and in [8] was “inactive” throughout. For the same compound, the Potency entry in [12] and in [15] was “inactive” throughout. The result in assay [5], in [6], in assay [9], in [10], in [11] and in [13] was inactive. Also, the outcome in [14] was inactive.

Turning to `CN1CCN(CCCN2c3ccccc3Sc3ccc(S(=O)(=O)N(C)C)cc32)CC1`, the Potency in assay [2] was 26.6 µM (active); in assay [8] it was 23.9 µM (active). Moreover, the outcome in [9], in assay [10], in assay [11], in [13] and in assay [14] was inactive. Further, the Potency entry in assay [15] was “inactive”.

In the case of `c1cnc2c(n1)CCCC2`, the Potency entry in [1], in assay [2], in assay [3], in assay [4], in assay [7] and in assay [8] was “inactive” each time. The Potency result in [16] and in assay [15] was “inactive” throughout. For the same compound, the compound was called inactive in assay [5], in [6], in assay [9], in [10], in assay [11] and in [13]. Further, the compound was called inactive in [14].

On to `CC1CN(c2cc3c(cc2F)c(=O)c(C(=O)O)cn3-c2ccc(F)cc2F)CCN1` (stereo not given), for which the activation in assay [1] is 3.73% [at 5.95 µM]; in assay [5], 5.04% [at 6.01 µM]; in [9], 0.411% [at 6.95 µM]; in assay [11], -0.328% [at 6.95 µM]; in assay [14], 2.03% [at 6.97 µM]; in assay [15] it was -0.207% [at 6.98 µM]. For the same compound, the viability change, negative = cytotoxic in assay [2] was 12.1% [at 6.26 µM]; in assay [17], 19.1% [at 5.95 µM]; in [8], 9.78% [at 6.95 µM]; in assay [13], -6.8% [at 6.97 µM]. Moreover, the ratio activity, negative = inhibition in assay [3] was 1.55% [at 6.26 µM]. Also, the activity change, negative = cytotoxicity in assay [4] is -0.0684% [at 5.95 µM]; in assay [7] it was -0.741% [at 5.95 µM]. Moreover, the activity change, negative = inhibition in assay [6] was 0.481% [at 6.95 µM]. Further, the activity, negative = cytotoxic in assay [10] is 3.41% [at 6.95 µM]. Also, in [12], the activity, negative = cytotoxicity is 3.27% [at 8.39 µM].

`CC(C)OCC1CO1` (stereo not given): the Potency result in [1], in assay [2], in assay [3], in [18], in assay [17] and in [19] was “inactive” in each case. In addition, the Potency result in assay [4], in assay [7], in assay [8], in [12] and in [15] was “inactive” each time. The call in assay [5], in assay [6], in assay [9], in assay [10], in assay [11] and in [13] was inactive. The compound was called inactive in assay [14].

`CCCCCCCCCCCC[N+](C)(C)CCCS(=O)(=O)[O-]`: the Potency entry in [1], in [3], in [17], in [4], in assay [8] and in assay [16] was “inactive” each time. Besides, the compound was called inactive in assay [5], in assay [9], in assay [10], in assay [11], in assay [13] and in assay [14].

As for `CCC(C(=O)OCCOCCN(CC)CC)c1ccccc1` (stereo not given), the Potency result in assay [2], in assay [18], in assay [19], in assay [4], in assay [7] and in assay [8] was “inactive” in each case. Also, the Potency entry in assay [15] was “inactive”. The compound was called inactive in [5], in [6], in assay [9], in assay [10], in assay [11] and in assay [13]. In addition, the compound was called inactive in assay [14].

Take `O=C(CCCN1CCC(O)(c2ccc(Br)cc2)CC1)c1ccc(F)cc1`: the Potency entry in [1], in [2], in assay [3], in assay [7], in assay [8] and in assay [12] was “inactive” each time. Besides, the compound was classed as inactive in assay [5], in [9], in assay [10], in [11], in assay [13] and in assay [14].

On to `CCc1c2c(nc3ccc(OC(=O)N4CCC(N5CCCCC5)CC4)cc13)-c1cc3c(c(=O)n1C2)COC(=O)[C@]3(O)CC`, for which the Potency entry in assay [1], in assay [17] and in [4] was “inactive” in each case. Also, the result in [9], in assay [10], in assay [11] and in assay [13] was inactive.

As for `CC(C)CCCCCOC(=O)CCCCC(=O)OCCCCCC(C)C`, the Potency entry in assay [1], in assay [2], in assay [3], in [17], in [4] and in [7] was “inactive” in each case. Moreover, the Potency result in assay [8] and in assay [12] was “inactive” each time. The result in assay [5], in assay [9], in assay [10], in [11], in assay [13] and in assay [14] was inactive.

On to `Cc1cc(O)c2c(O)c3c(O)cccc3cc2c1`, for which the Potency entry in [2], in assay [18], in assay [17], in assay [4], in [8] and in [12] was “inactive” in each case. The outcome in assay [9], in assay [10], in assay [11], in assay [13] and in assay [14] was inactive.

For `C[C@]12CCC(=O)C=C1C=C[C@@H]1[C@@H]2CC[C@@]2(C)[C@H]1CC[C@@]21CCC(=O)O1`, the Potency entry in assay [1], in [2], in [3], in assay [4], in [7] and in assay [8] was “inactive” each time. Besides, the Potency result in assay [12] and in assay [15] was “inactive” throughout. Moreover, the compound was classed as inactive in assay [9], in assay [10], in [11] and in [13].

Turning to `C/C=C(\C)C(=O)OCCC(C)CCC=C(C)C` (stereo not given), the Potency result in assay [2], in assay [18], in [17], in assay [19], in assay [4] and in assay [7] was “inactive” in each case. For the same compound, the Potency result in assay [8], in assay [12] and in assay [15] was “inactive” in each case. Also, the compound was classed as inactive in assay [5], in assay [6], in assay [9], in assay [10], in assay [11] and in assay [13]. Moreover, the compound was called inactive in assay [14].

Source of the values: PubChem BioAssay (Tox21).
